Reference: the supplement of paper PMC11732987, “Enantioselective OTUD7B fragment discovery through chemoproteomics screening and high-throughput optimisation” (Communications Chemistry, 2025)

Experiments:
Assay in all cases: log2 ratio of Biotin-Ahx-Ub-VS probe labelling (fragment/DMSO); higher = less target engagement (more negative = stronger competition), active = hit call of the paper (q ≤ 0.05, log2 ratio ≤ -1)
Conditions in all cases: compound concentration: 200 uM; treatment time: 3 h
USP34 = USP34 (UniProt Q70CQ2)
Sequence of USP34 (Q70CQ2 whole entry, the tested form may be a part): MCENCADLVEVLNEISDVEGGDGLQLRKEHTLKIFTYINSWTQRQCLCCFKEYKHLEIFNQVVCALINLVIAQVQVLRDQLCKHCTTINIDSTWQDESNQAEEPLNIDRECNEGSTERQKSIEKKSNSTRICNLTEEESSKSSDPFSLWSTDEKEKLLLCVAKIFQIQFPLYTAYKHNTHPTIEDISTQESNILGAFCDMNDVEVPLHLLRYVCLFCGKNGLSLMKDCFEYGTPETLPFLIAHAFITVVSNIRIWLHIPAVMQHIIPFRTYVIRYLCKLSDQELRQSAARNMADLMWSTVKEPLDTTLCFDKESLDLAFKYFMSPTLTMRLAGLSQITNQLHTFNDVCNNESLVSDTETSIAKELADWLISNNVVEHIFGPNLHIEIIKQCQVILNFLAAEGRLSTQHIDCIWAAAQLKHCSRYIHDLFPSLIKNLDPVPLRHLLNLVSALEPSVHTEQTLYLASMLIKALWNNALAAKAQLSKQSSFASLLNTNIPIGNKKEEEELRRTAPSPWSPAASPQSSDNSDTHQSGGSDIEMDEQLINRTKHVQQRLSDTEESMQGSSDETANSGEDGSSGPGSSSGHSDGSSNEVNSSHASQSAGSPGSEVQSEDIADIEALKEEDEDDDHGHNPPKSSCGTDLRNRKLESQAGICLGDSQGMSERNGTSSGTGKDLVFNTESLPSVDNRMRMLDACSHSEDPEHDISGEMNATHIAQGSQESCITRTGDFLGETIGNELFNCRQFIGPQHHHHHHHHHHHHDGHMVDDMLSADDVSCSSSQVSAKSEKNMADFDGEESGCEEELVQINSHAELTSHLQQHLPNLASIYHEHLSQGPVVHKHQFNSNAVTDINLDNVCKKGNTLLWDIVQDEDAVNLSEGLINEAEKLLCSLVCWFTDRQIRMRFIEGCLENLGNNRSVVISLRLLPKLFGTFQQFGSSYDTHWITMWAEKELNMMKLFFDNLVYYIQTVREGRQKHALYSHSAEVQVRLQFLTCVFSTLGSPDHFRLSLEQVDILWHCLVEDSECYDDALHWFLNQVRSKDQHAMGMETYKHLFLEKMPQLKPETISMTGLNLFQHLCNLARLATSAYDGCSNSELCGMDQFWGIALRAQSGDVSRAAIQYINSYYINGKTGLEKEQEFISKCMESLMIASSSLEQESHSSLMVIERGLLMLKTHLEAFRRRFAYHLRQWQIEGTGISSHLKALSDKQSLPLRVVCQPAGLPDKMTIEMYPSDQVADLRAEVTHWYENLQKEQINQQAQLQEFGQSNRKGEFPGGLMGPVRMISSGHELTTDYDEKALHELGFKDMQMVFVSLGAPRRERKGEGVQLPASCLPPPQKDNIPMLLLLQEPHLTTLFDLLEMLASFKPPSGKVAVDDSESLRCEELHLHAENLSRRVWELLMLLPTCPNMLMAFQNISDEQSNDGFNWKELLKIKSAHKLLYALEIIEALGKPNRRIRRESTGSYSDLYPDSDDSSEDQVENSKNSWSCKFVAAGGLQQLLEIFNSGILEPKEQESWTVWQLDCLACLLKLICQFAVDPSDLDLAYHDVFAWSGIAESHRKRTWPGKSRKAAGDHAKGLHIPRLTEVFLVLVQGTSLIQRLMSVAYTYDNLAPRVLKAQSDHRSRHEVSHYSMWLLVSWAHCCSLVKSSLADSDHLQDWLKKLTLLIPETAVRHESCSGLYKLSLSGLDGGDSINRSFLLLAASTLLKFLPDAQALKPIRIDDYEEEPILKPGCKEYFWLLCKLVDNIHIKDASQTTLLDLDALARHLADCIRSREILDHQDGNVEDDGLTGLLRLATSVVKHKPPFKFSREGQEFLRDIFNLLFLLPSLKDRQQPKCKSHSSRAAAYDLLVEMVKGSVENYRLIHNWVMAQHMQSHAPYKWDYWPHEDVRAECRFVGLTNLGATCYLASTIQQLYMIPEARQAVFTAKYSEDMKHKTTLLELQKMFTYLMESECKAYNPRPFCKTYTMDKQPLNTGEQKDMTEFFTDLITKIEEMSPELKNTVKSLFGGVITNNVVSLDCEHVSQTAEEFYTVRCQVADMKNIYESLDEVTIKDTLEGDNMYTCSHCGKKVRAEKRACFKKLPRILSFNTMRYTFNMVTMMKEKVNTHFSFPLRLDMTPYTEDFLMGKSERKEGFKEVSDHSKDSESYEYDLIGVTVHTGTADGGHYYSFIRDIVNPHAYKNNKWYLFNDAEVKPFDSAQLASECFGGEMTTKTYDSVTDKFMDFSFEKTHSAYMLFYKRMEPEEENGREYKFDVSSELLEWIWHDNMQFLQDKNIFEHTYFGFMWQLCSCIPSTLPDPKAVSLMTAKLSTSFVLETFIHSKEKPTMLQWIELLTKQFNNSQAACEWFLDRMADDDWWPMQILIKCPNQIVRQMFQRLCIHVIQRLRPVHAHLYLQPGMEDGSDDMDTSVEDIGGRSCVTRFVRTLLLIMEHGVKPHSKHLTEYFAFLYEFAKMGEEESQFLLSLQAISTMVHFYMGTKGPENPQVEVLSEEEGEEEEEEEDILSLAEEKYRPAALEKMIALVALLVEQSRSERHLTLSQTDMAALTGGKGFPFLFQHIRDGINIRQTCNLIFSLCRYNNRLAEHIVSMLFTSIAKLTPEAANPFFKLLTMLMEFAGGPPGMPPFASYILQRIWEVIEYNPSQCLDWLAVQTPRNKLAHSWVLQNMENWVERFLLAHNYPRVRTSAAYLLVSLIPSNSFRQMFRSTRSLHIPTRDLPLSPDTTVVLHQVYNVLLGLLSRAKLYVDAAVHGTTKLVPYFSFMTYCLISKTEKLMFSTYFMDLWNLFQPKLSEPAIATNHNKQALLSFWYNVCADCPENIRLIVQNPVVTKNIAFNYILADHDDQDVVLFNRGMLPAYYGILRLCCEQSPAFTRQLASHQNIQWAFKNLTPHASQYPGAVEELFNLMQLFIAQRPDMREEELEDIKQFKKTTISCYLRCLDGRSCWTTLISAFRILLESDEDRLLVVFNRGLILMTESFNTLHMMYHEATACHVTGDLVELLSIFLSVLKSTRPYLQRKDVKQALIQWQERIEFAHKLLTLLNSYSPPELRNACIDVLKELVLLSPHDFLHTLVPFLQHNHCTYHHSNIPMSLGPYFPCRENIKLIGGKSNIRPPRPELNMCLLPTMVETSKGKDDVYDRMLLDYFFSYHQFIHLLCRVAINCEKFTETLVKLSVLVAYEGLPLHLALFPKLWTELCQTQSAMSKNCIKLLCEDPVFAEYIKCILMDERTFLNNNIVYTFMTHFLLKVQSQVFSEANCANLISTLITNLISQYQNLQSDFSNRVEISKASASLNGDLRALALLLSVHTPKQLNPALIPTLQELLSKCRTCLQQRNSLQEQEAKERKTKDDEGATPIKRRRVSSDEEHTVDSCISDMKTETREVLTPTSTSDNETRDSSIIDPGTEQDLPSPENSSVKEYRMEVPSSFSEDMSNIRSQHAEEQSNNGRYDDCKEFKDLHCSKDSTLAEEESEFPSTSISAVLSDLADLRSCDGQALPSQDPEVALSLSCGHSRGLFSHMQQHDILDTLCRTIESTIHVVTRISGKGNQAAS
How it was run: (§1)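 Each value is an average log2 ratio of fragment to vehicle, tested by unpaired t-test. The underlying Spectronaut label-free quantities were global-median-normalised, and only proteins with ≥2 unique peptides were included. Triplicate HEK293T lysate samples (495 µg) were exposed to fragment at 200 µM or vehicle for 3 h, then to Biotin-Ahx-Ub-VS at 0.5 µM final for 1 h, before NeutrAvidin enrichment of labelled DUBs, LysC and trypsin digestion, and diaPASEF LC-MS/MS.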

USP36 = target: T1, USP36 (UniProt Q9P275)
T1 sequence (whole entry): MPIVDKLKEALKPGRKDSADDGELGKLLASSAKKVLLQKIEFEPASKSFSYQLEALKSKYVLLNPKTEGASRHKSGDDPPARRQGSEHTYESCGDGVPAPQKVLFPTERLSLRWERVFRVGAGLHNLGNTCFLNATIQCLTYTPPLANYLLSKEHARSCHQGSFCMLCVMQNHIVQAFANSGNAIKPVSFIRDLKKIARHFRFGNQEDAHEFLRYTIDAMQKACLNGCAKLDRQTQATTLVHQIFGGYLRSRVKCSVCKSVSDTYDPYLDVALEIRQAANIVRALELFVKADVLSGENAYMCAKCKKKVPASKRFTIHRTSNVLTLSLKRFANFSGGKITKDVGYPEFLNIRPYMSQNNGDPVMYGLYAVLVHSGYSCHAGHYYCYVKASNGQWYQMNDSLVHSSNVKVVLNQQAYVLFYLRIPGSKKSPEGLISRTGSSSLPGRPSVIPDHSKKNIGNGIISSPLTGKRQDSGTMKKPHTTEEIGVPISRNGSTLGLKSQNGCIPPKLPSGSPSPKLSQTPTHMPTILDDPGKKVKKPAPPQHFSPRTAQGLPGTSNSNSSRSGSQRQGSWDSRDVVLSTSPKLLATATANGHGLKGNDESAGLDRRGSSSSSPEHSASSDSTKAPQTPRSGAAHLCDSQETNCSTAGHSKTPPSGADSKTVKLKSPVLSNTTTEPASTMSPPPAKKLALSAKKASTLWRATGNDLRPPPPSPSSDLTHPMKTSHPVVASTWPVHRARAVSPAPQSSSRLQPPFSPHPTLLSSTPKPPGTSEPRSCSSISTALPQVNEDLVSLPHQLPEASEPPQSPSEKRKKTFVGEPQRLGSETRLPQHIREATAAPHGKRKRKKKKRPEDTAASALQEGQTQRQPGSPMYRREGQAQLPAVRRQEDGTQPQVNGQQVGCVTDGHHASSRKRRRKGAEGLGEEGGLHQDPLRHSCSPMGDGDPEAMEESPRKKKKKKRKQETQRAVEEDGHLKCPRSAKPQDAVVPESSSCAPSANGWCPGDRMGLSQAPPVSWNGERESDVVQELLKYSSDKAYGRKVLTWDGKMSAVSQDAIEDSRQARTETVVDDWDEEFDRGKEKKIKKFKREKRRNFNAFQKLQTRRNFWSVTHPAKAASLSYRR
How it was run: as §1

USP38 = target: T2, USP38 (UniProt Q8NB14)
T2 sequence (whole entry): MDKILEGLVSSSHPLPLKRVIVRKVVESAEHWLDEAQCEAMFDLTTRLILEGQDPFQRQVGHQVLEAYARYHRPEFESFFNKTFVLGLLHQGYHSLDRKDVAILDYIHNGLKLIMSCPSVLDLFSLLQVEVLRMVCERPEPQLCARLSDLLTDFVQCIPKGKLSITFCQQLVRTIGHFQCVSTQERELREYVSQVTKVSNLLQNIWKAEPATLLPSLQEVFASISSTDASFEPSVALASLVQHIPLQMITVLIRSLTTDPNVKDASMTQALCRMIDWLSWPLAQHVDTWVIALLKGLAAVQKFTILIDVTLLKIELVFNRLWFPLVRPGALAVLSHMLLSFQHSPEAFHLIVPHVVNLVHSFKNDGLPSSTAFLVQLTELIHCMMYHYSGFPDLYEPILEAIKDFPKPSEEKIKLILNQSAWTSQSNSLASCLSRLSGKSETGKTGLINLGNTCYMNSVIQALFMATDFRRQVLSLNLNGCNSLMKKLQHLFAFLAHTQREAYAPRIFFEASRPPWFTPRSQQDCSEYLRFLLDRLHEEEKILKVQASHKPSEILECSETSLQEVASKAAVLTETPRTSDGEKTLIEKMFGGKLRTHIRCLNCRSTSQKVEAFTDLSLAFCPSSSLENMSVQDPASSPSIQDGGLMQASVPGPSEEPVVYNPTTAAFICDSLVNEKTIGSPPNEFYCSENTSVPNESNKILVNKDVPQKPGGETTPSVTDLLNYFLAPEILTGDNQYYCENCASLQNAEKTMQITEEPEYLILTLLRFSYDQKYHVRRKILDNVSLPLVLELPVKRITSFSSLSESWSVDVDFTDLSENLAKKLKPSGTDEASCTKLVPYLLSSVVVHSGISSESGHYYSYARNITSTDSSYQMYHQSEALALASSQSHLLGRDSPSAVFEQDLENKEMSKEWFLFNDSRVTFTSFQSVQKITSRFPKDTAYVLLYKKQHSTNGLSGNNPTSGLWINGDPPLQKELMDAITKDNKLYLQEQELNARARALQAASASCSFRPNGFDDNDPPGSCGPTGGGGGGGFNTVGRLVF
How it was run: as §1

USP39 = target: T3, USP39 (UniProt Q53GS9)
T3 sequence (whole entry): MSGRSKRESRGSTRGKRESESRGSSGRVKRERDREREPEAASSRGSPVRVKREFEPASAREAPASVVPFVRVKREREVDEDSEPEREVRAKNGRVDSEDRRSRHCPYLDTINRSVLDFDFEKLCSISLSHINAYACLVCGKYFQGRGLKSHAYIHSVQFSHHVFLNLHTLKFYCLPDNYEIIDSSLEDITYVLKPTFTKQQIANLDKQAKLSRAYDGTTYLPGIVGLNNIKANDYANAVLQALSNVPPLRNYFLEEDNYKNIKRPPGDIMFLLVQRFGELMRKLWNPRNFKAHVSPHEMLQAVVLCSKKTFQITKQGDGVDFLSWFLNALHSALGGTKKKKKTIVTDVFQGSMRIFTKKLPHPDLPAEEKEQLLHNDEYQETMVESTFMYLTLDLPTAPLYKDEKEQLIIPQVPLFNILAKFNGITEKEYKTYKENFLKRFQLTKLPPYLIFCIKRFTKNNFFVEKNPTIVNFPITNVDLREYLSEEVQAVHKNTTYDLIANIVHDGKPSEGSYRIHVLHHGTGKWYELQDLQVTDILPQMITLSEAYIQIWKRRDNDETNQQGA
How it was run: as §1

USP4 = target: T4, USP4 (UniProt Q13107)
T4 sequence (whole entry): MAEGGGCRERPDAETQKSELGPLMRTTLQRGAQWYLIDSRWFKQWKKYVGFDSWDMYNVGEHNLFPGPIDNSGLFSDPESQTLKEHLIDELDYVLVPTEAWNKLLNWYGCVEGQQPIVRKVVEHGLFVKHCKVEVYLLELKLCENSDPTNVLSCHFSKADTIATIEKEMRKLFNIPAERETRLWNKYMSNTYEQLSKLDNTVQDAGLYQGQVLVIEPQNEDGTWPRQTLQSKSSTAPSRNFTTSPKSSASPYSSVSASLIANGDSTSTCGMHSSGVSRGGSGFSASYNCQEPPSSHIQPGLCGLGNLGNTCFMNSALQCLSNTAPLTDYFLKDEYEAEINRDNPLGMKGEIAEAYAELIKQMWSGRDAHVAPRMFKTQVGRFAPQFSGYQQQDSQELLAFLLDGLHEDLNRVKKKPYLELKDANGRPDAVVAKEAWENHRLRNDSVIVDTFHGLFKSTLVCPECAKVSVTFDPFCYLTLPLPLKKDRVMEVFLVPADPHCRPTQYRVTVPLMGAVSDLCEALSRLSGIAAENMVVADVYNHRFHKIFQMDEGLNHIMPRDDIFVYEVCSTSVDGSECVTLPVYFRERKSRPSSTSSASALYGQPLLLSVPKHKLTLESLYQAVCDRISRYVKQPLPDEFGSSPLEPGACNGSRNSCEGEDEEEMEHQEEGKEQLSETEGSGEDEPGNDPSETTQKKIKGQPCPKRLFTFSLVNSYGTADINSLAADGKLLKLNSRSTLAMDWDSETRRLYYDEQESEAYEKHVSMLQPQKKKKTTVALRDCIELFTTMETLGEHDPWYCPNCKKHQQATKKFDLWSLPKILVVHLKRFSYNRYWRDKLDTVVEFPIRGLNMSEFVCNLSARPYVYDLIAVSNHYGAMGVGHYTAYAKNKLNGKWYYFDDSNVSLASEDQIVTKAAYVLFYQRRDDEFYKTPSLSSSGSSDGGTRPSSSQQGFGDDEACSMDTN
How it was run: as §1

Measured: log2 ratio of Biotin-Ahx-Ub-VS probe labelling

CC(NC(=O)CCl)c1cccc2ccccc12 (stereo not given)
inactive: USP34 -0.0995 | USP36 -0.062 | USP38 0.0489 | USP39 0.171 | USP4 -0.154
